This passage reports outcome and AC50 results from PubChem BioAssay (EPA / NIEHS).

The target in assay [1] is Paired box protein Pax-6 (Homo sapiens) (UniProt P26367). The experiment in a line: ATG_Pax6_CIS: Attagene CIS-FACTORIAL HepG2 Assay for human Paired Box 6 (PAX6) (AID 2282956). To be noted: HepG2 CIS-FACTORIAL PAX6 reporter transcription, RNA readout; actives raise or lower the signal. Put shortly:
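HepG2 cells transiently transfected with cis-promoter-driven multiplexed reporter units sensing endogenous transcription factor activity; 24 h chemical exposure. Reporter mRNA quantified by RT-PCR, 6-FAM labelling, HpaI digestion and capillary electrophoresis; bidirectional fit versus DMSO baseline.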

Assay [2] in a line: ATG_PXRE_CIS: Attagene CIS-FACTORIAL HepG2 Assay for human Pregnane X Receptor Element (PXRE) (AID 2282957). To be noted: HepG2 Attagene CIS-FACTORIAL PXRE reporter, mRNA; actives raise or lower the signal. Put shortly: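 Cis-element reporter mRNA in human hepatoma HepG2 cells is measured 24 h post-dosing by RT-PCR, primer-extension labeling and capillary electrophoresis; gain or loss of signal is fitted relative to DMSO.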

Assay [3] in a line: ATG_Sox_CIS: Attagene CIS-FACTORIAL HepG2 Assay for human SRY-box transcription factor (SOX) (AID 2282960). To be noted: HepG2 Attagene cis-factorial SOX reporter, mRNA; actives raise or lower the signal. Put shortly:
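After 24 h of chemical treatment, transfected HepG2 reporter cells are lysed for total RNA. Transcript levels come from RT-PCR with labelled primer extension and capillary electrophoresis, analysed bidirectionally versus DMSO.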

Assay [4] has as its target Transcription factor Sp1 (Homo sapiens) (UniProt P08047). The experiment in a line: ATG_Sp1_CIS: Attagene CIS-FACTORIAL HepG2 Assay for human Specificity Protein 1 (Sp1) (AID 2282961). The note with it: HepG2 Sp1 cis-reporter transcription, actives raise or lower the signal. Put shortly: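 Sp1-driven reporter mRNA, read as capillary electrophoresis fluorescence after RT-PCR, in transiently transfected HepG2 cells dosed for 24 h; signal change in either direction relative to DMSO.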

For assay [5], the target named is Signal transducer and activator of transcription 3 (Homo sapiens) (UniProt P40763). Briefly: ATG_STAT3_CIS: Attagene CIS-FACTORIAL HepG2 Assay for human Signal Transducer and Activator of Transcription 3 (STAT3) (AID 2282963). The note with it: HepG2, Attagene cis-factorial STAT3 reporter transcription; actives raise or lower the signal. Put shortly: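 Endogenous STAT3-responsive cis-element activity was read in transiently transfected HepG2 cells after 24 h treatment. Reporter transcripts were quantified via RT-PCR and capillary electrophoresis, with DMSO as negative control and bidirectional curve fitting.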

Assay [6] is described as follows: ATG_TCF_b_cat_CIS: Attagene CIS-FACTORIAL HepG2 Assay for human T-Cell-Factor with beta-catenin (TCF/b-cat) (AID 2282965). To be noted: HepG2 TCF/beta-catenin cis-reporter transcription, actives raise or lower the signal. Put shortly: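 Endogenous transcription factor activity is captured through cis-promoter reporter constructs transiently introduced into human HepG2 liver cells. Induced reporter mRNA is measured after 24 h and fitted bidirectionally relative to DMSO.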

A short description of assay [7]: ATG_TAL_CIS: Attagene CIS-FACTORIAL HepG2 Assay for human TAL Basal Promoter (AID 2282966).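 Also: background control endpoint measuring basal TAL promoter reporter mRNA not a specific factor.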 The note with it: HepG2 Attagene cis-factorial TAL promoter reporter; actives raise or lower the signal. Put shortly:
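In this cell-based multiplex, HepG2 liver cells bearing cis-promoter reporter constructs are dosed for 24 hours. Total RNA is reverse-transcribed and amplified, labelled fragments are sized by capillary electrophoresis, and signal changes are fitted bidirectionally versus DMSO.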

Assay [8] in a line: ATG_TGFb_CIS: Attagene CIS-FACTORIAL HepG2 Assay for human Transforming Growth Factor (TGF) (AID 2282967). The note with it: HepG2 Attagene CIS TGFb reporter, mRNA transcription; actives raise or lower the signal. Put shortly:
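Transcript-level reporter readout: HepG2 transfectants, 24 h exposure, RNA to cDNA, reporter-specific PCR, fluorescent primer extension, capillary sizing against ROX standards. Gain- or loss-of-signal relative to DMSO.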

Assay [9] in a line: ATG_VDRE_CIS: Attagene CIS-FACTORIAL HepG2 Assay for human Vitamin D Receptor Element (VDRE) (AID 2282968). To be noted: HepG2 VDRE cis-reporter transcription, actives raise or lower the signal. Put shortly:
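Reporter mRNA induction, quantified by capillary electrophoresis of fluorescently labelled RT-PCR products, was read 24 h after dosing HepG2 cells carrying transiently transfected cis-regulated reporter units; gain or loss relative to DMSO.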

Assay [10] has as its target Estrogen receptor (Homo sapiens) (UniProt P03372). The experiment in a line: ATG_ERa_TRANS: Attagene TRANS-FACTORIAL HepG2 Assay for human Estrogen Receptor alpha (ERa) (AID 2282970; active = hit-call score of the fitted dose curve at least 0.9, where 1 is the maximum). The note with it: HepG2 Attagene TRANS ERa GAL4 reporter, mRNA. Put shortly:
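After 24 h of compound treatment, RNA from HepG2 cells bearing transfected GAL4-UAS reporter constructs is converted to cDNA, amplified and fluorescently labelled. Capillary electrophoresis resolves the ERa-linked reporter; DMSO serves as negative control.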

Assay [11] concerns the target Steroid hormone receptor ERR1 (Homo sapiens) (UniProt P11474). Briefly: ATG_ERRa_TRANS: Attagene TRANS-FACTORIAL HepG2 Assay for human Estrogen-Related Receptor alpha (ERRa) (AID 2282971; active = hit-call score of the fitted dose curve at least 0.9, where 1 is the maximum). To be noted: HepG2 Attagene TRANS reporter, ERRa transactivation. Put shortly: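 Transfected HepG2, 24 h dosing, ERRa-Gal4 chimera driving GAL4-UAS reporter. Readout: reporter mRNA via RT-PCR plus capillary electrophoresis (fluorescence). Positive direction vs DMSO control.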

The target of assay [12] is X-box-binding protein 1 (Homo sapiens) (UniProt P17861). Briefly: ATG_Xbp1_CIS: Attagene CIS-FACTORIAL HepG2 Assay for human X-box Binding Protein 1 (XBP1) (AID 2282972). To be noted: HepG2 XBP1 cis-element reporter, Attagene multiplex; actives raise or lower the signal. Put shortly:
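HepG2 cells transiently transfected with multiple cis-element reporter units report endogenous TF activity; 24 h exposure, then reporter mRNA measured by RT-PCR, 6-FAM labelling, HpaI digestion and capillary electrophoresis. Bidirectional fitting versus DMSO.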

A short description of assay [13]: ATG_Hpa5_TRANS: Attagene TRANS-FACTORIAL HepG2 Assay for human GAL4-Hpa5 Hepatocyte Transcription Factor Basal Promoter (AID 2282975; active = hit-call score of the fitted dose curve at least 0.9, where 1 is the maximum;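 also: hits are increases in reporter mRNA over DMSO baseline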). The note with it: HepG2 Attagene GAL4-Hpa5 transcription reporter. Put shortly:
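Basal-promoter GAL4 background control within the HepG2 trans-factorial panel of transiently transfected reporter units. Reporter mRNA is measured 24 h after dosing by RT-PCR and capillary electrophoresis, fitted for gain of signal versus DMSO.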

Assay [14] can be described thus: ATG_RORE_CIS: Attagene CIS-FACTORIAL HepG2 Assay for human RAR-related Orphan Receptor Element (RORE) (AID 2282959). The note with it: HepG2 Attagene cis-factorial RORE reporter, mRNA; actives raise or lower the signal. Put shortly: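 Fluorescence intensity of reporter-specific cDNA fragments, separated by capillary electrophoresis, gives the signal. Source: HepG2 liver cells transiently transfected with cis-element reporters and exposed 24 h; DMSO-normalized bidirectional fit.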

In assay [15] the target is Androgen receptor (Homo sapiens) (UniProt P10275). Briefly: ATG_AR_TRANS: Attagene TRANS-FACTORIAL HepG2 Assay for human Androgen Receptor (AR) (AID 2282973; active = hit-call score of the fitted dose curve at least 0.9, where 1 is the maximum). The note with it: HepG2 Attagene TRANS-FACTORIAL AR reporter transcription. Put shortly: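 Readout is reporter transcript abundance, quantified by fluorescent RT-PCR products separated on capillary electrophoresis. Human HepG2 liver cells carried transiently transfected NR-Gal4 chimera plus GAL4-UAS reporter constructs and were dosed for 24 h; activity scored upward versus DMSO.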

Assay [16] can be described thus: ATG_TA_CIS: Attagene CIS-FACTORIAL HepG2 Assay for human TA Basal Promoter (AID 2282964). The note with it: HepG2 Attagene CIS-factorial TA basal promoter reporter; actives raise or lower the signal. Put shortly: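 Multiplexed mRNA reporter assay, HepG2, 24 h. Reporter cDNA amplified, 6-FAM primer-extended, HpaI-cut, CE-sized; DMSO = negative control and baseline.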

Assay [17] addresses Nuclear receptor subfamily 1 group I member 3 (Homo sapiens) (UniProt Q14994). The experiment in a line: ATG_CAR_TRANS: Attagene TRANS-FACTORIAL HepG2 Assay for human Constitutive Androstane Receptor (CAR) (AID 2282969; active = hit-call score of the fitted dose curve at least 0.9, where 1 is the maximum;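 also: activators raise reporter mRNA above DMSO so AC50 marks induction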). The note with it: HepG2 Attagene TRANS-FACTORIAL CAR reporter. Put shortly: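 Readout is reporter mRNA induction, quantified by fluorescent primer extension and capillary electrophoresis after RT-PCR. Cells were HepG2 transiently carrying chimeric NR-Gal4 constructs with GAL4-UAS reporters, treated for 24 h; activity scored upward from DMSO.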

Assay [18] can be described thus: ATG_SREBP_CIS: Attagene CIS-FACTORIAL HepG2 Assay for human Sterol Regulatory Element Binding (SREBP) (AID 2282962). The note with it: HepG2 Attagene cis-factorial SREBP reporter, mRNA; actives raise or lower the signal. Put shortly: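 HepG2 cells transiently transfected with multiplexed cis-promoter reporter units sensing endogenous transcription factors; reporter mRNA measured 24 h after dosing by RT-PCR, 6-FAM labeling, HpaI digestion and capillary electrophoresis. Bidirectional fit versus DMSO.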

SMILES strings stand for the structures. Inconclusive results are not listed. The source made the active and inactive calls. The calls were made as follows, unless noted: active = hit-call score of the fitted dose curve at least 0.9, where 1 is the maximum; inactive = score below 0.9.

Chain of Steroid hormone receptor ERR1 (Homo sapiens) (P11474 whole entry, looked up, the tested form may be a part): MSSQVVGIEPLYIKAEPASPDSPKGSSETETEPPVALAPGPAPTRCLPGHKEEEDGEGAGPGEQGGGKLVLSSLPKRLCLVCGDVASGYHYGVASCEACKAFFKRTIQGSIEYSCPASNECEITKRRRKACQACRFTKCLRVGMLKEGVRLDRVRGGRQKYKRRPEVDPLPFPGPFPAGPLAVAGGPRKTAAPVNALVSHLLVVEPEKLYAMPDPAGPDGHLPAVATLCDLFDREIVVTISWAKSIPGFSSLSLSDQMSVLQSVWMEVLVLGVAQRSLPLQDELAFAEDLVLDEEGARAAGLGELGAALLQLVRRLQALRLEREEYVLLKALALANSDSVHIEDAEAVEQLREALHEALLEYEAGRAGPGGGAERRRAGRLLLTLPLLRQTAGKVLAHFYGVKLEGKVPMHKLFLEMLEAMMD
Chain of Signal transducer and activator of transcription 3 (Homo sapiens) (P40763 whole entry, looked up): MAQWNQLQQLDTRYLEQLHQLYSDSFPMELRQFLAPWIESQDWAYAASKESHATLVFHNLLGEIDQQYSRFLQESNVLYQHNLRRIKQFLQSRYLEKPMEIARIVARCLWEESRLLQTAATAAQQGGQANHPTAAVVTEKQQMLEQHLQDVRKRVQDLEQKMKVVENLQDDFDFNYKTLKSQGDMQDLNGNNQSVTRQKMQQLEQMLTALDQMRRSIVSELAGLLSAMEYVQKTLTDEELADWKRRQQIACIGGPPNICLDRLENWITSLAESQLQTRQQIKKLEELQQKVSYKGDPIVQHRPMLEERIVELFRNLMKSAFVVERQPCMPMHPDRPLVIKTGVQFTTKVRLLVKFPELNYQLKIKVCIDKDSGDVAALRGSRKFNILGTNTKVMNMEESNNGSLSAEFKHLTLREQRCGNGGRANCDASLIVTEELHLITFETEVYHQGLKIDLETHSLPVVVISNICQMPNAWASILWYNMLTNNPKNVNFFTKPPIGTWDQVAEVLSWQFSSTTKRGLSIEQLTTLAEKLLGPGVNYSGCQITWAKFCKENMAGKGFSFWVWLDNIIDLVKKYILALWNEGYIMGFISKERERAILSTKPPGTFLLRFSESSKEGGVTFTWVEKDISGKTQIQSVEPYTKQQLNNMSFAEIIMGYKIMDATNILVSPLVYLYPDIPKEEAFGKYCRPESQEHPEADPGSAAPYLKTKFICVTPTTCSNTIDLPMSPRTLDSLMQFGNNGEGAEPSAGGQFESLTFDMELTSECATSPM
Chain of Estrogen receptor (Homo sapiens) (P03372 whole entry, looked up, the tested form may be a part): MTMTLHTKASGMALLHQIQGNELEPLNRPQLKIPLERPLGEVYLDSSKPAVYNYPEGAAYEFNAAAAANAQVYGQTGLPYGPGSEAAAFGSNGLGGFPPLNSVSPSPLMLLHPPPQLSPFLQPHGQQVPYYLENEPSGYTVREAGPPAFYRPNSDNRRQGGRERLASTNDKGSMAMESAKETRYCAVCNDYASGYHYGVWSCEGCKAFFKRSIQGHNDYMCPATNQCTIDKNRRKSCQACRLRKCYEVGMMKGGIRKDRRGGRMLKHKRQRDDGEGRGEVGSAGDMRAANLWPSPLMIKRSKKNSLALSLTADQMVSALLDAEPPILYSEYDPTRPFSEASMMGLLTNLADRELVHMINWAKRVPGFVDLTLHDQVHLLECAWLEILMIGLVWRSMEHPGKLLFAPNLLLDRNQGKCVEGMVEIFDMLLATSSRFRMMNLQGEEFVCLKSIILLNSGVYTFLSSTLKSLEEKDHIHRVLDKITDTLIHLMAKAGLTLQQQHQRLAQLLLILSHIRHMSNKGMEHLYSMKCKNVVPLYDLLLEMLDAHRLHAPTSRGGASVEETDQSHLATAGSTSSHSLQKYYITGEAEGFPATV
Chain of Paired box protein Pax-6 (Homo sapiens) (P26367 whole entry, looked up): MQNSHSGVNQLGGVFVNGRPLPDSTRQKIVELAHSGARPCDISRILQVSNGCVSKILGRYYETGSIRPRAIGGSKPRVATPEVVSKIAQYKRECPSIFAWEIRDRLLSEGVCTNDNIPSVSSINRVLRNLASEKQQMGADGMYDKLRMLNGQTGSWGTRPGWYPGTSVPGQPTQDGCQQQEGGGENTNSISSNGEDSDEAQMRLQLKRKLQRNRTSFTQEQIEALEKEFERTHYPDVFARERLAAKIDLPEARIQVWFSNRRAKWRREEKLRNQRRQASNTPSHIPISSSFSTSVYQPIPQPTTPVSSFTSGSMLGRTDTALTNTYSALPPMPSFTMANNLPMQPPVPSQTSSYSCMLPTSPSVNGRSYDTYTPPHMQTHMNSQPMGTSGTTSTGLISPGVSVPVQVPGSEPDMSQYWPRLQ
Chain of Transcription factor Sp1 (Homo sapiens) (P08047 whole entry, looked up): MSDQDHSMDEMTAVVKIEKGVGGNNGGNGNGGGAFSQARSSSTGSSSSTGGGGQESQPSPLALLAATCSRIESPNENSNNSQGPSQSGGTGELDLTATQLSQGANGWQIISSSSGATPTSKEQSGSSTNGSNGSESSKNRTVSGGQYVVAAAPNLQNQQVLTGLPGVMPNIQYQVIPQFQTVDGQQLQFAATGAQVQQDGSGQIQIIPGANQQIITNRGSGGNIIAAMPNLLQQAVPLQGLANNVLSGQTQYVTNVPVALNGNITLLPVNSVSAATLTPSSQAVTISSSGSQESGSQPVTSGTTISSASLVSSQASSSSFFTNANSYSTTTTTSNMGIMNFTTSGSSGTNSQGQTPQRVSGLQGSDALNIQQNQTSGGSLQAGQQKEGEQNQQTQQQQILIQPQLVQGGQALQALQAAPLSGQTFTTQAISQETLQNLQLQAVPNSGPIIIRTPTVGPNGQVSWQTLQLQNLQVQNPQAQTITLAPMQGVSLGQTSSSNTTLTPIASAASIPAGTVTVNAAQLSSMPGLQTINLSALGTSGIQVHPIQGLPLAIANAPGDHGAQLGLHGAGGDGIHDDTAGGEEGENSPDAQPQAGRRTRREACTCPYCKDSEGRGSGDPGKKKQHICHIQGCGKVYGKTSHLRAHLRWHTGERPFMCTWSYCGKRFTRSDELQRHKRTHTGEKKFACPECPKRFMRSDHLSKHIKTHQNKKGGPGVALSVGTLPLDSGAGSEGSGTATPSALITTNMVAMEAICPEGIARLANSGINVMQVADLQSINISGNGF
Chain of X-box-binding protein 1 (Homo sapiens) (P17861 whole entry, looked up): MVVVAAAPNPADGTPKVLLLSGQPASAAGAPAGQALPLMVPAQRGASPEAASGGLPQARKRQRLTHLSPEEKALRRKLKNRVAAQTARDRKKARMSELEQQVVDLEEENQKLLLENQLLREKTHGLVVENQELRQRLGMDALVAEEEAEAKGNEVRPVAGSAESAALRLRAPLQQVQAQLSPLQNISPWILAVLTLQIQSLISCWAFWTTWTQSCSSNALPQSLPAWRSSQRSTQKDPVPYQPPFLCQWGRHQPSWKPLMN
Chain of Nuclear receptor subfamily 1 group I member 3 (Homo sapiens) (Q14994 whole entry, looked up, the tested form may be a part): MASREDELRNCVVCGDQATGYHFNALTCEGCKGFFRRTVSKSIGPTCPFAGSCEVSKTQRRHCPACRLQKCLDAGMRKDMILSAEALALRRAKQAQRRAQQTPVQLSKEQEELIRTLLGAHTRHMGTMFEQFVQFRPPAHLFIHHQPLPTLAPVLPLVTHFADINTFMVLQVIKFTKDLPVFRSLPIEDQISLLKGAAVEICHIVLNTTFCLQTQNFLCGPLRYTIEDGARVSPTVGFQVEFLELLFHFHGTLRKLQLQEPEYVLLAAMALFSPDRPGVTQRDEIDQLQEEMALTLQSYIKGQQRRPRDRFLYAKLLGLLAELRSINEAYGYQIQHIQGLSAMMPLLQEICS
Chain of Androgen receptor (Homo sapiens) (P10275 whole entry, looked up, the tested form may be a part): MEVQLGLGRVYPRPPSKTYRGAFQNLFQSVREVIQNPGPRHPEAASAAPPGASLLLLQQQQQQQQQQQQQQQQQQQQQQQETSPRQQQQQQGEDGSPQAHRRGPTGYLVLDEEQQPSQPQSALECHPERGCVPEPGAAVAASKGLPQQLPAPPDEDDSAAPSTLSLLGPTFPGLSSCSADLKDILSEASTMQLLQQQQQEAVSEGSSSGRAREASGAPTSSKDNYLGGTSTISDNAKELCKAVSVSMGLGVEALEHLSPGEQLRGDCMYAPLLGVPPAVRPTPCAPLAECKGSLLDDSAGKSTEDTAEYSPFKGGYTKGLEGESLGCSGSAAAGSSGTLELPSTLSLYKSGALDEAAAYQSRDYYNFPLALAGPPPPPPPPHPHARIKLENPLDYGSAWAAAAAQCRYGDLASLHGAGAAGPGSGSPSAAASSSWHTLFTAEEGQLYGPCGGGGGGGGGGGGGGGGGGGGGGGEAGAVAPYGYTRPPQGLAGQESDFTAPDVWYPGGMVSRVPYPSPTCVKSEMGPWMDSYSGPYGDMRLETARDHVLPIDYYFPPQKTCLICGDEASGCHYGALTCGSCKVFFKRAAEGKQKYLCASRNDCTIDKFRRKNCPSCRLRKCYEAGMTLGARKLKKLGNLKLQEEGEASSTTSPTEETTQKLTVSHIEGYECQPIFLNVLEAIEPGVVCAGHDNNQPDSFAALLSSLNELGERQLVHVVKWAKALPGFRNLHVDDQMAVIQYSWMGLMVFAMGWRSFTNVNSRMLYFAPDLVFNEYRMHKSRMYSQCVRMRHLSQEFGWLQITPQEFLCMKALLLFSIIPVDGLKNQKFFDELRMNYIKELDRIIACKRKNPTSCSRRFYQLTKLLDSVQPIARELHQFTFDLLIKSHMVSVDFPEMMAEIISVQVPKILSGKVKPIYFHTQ

By AC50 is commonly meant the midpoint of the concentration-response curve, whichever way the signal moves. For the compound `CC1COC(Cn2cncn2)(c2ccc(Oc3ccc(Cl)cc3)cc2Cl)O1` (centres undefined), the result in assay [1], in assay [3], in assay [4], in assay [5], in [6] and in [7] was inactive. Besides, the compound was called inactive in [10], in assay [11], in assay [12] and in assay [13]. Besides, the results for the AC50 in assay [2], in assay [8] and in assay [9] were 2 µM (active), 3.17 µM (active) and 3.17 µM (active), respectively.

Consider `O=C(Nc1ccccc1)Nc1ccnc(Cl)c1`, for which the outcome in assay [1], in [2], in assay [5], in assay [6], in [7] and in assay [8] was inactive. Besides, the compound was classed as inactive in assay [10], in assay [11], in assay [12], in [15] and in assay [13]. The AC50 in assay [14] is 67.2 µM (active); in [3] it was 11.9 µM (active); in assay [4], 24.9 µM (active); in assay [9], 50 µM (active).

With `CC(C)C1(C)N=C(c2nc3ccccc3cc2C(=O)O)NC1=O` (centres undefined), the compound was classed as inactive in assay [1], in assay [14], in assay [3], in assay [4], in [5] and in assay [16]. The outcome in assay [6], in assay [7], in [8], in [9], in assay [17] and in assay [10] was inactive. For the same compound, the call in assay [11], in assay [12] and in assay [13] was inactive. Further, in assay [2], the AC50 is 11.1 µM (active).

On to `CC(Oc1ccc(Cl)cc1Cl)C(=O)O` (centres undefined), for which the result in [1], in [14], in [3], in [4], in [5] and in assay [16] was inactive. The compound was classed as inactive in [6], in assay [7], in [8], in assay [9], in assay [12] and in assay [13]. Moreover, the AC50 in assay [2] was 79.7 µM (active).

In the case of `COP(=S)(OC)Oc1nc(Cl)c(Cl)cc1Cl`, the compound was classed as inactive in assay [1], in assay [14], in assay [3], in [4], in [5] and in assay [6]. For the same compound, the outcome in [7], in assay [8], in [17], in assay [11], in assay [12] and in assay [13] was inactive. In addition, the AC50 in assay [2] is 13.7 µM (active); in assay [18], 32 µM (active); in assay [9], 27.8 µM (active); in [10], 33.1 µM (active).

Consider `CCOC(=O)C(Cl)Cc1cc(-n2nc(C)n(C(F)F)c2=O)c(F)cc1Cl` (centres undefined), for which the call in [1], in assay [14], in assay [3], in assay [4], in assay [5] and in assay [6] was inactive. In addition, the outcome in assay [7], in assay [8], in [9], in assay [17], in assay [10] and in assay [12] was inactive. In addition, the compound was classed as inactive in assay [13]. For the same compound, the AC50 in assay [2] was 39.8 µM (active).

As for `O=C(O)c1nc(Cl)ccc1Cl`, the compound was classed as inactive in [1], in assay [2], in [14], in [3], in assay [4] and in assay [5]. The compound was classed as inactive in assay [6], in [7], in [8], in [10], in [12] and in assay [13].
